Tb PGK inh – inhibitors of T. brucei phosphoglycerate kinase | P07378 | PGK/GAPDH coupled, Kinase-Glo luminescence, 60 min | Potency, µM (series often up to 57.5 µM), for inactives: top-dose activity change, negative = inhibition, most hits filed as inhibitors | 380,000 tested, 0.043% active; further: on the % scale 0 is the no-effect control and ±100 the full control effect; nearly all actives have a fitted effect of over 60% in size
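Recombinant glycosomal PGK reaction used 1,3-bisphosphoglycerate generated in-well by GAPDH (100nM final) in 100mM TEA pH 7.6, 5mM MgCl2, 0.01% Tween-20. After 60 minutes at room temperature, ATP was read by Kinase-Glo Plus luminescence end-point.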
HEK293 tox – cytotoxic in the GLP-1 receptor inverse agonist counter-screen; HEK293 cAMP-luciferase reporter cells, luminescence, 24 h; Potency, µM (titrated, usually from 38.3 µM), inactives show at the top dose activity change, negative = inhibition, usual class: inhibitors; 410,000 tested, 0.13% active;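 further: loss of luciferase light is scored as toxicity; on the % scale 0 is the no-effect control and ±100 the full control effect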
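Seeding density was 200 cells/uL; after overnight-length (12 h) culture, 23 nL compounds went on for 24 h at 37 °C. Readout used a luciferase detection reagent, luminescence taken after 12 min at room temperature.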
GLP1R ag – activates the human GLP-1 receptor. P43220. HEK293 GLP-1R CRE-luciferase, luminescence, 4-6 h; cells express a hypersensitive GLP-1R form. Potency, µM (doses to about 45.6 µM), without a hit: at the highest dose activation, most hits filed as activators. 380,000 tested, 0.007% active. AID 624172; further: % of control where 0% means no effect
Target sequence (P43220 whole entry, looked up): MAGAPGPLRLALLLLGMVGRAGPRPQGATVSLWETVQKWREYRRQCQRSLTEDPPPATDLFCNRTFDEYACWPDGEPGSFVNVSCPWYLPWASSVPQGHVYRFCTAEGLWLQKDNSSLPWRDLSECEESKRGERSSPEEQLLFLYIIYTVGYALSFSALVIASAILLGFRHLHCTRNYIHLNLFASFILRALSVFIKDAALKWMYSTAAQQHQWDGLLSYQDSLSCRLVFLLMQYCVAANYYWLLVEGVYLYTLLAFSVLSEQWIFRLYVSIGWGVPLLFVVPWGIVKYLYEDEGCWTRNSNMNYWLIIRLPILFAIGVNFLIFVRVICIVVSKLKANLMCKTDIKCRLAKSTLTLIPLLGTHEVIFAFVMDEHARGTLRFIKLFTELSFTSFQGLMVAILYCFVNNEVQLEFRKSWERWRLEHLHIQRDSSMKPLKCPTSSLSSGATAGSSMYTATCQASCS
Pin1 inh – inhibitors of human Pin1 | Q13526 | Pin1 FP peptide displacement, HiFluor488, 10 min | Potency, µM (titrated, usually from 115 µM), without a hit: at the highest dose activity, negative = inhibition, most hits filed as inhibitors | 390,000 tested, 0.009% active; active means well fitted inhibition curve with a large enough effect in the polarisation, with a control signal flat, not every such curve was filed as active; inconclusive means small, poorly fitted or top-dose-only effect, or effect the other way, or a change in a side signal; inactive means no such curve, though single readings can be large or run the other way; the % refers to the polarisation; further: on the % scale 0 is the no-effect control and ±100 the full control effect
Target sequence (Q13526 whole entry, looked up): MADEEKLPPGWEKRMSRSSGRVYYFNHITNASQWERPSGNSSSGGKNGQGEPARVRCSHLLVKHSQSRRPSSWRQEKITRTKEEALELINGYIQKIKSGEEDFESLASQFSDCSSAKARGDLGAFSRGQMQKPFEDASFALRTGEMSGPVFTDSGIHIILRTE
GLP1R inv ag – GLP-1 receptor (human) inverse agonism; HEK293 GLP-1R CRE-luciferase, luminescence, 24 h; GLP-1R form is constitutively active; Potency, µM (highest dose often 38.3 µM), inactives show top-dose activity change, negative = inhibition, most hits filed as inhibitors; 410,000 tested, 1.6% active; AID 624417; further: on the % scale 0 is the no-effect control and ±100 the full control effect; nearly all actives have a fitted effect of over 55% in size
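Luminescence readout: a drop in cAMP-driven luciferase signal flags inverse agonism at a constitutively active GLP-1R stably expressed in HEK293. Compound exposure lasted 24 hr at 37 deg C, 5% CO2.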
Tb PFK inh – inhibitors of T. brucei phosphofructokinase. O15648. T. brucei PFK, ADP-Glo luminescence. Potency, µM (doses to about 57.5 µM), inactives show at the highest dose activity, negative = inhibition, most hits filed as inhibitors. 330,000 tested, 0.17% active. AID 485367;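 further: 0% = uninhibited 1x PFK enzyme wells and -100% = no-enzyme wells; nearly all actives have a fitted effect of over 60% in size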
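1.25 nM PFK with 0.5 mM F6P and 0.1 mM ATP in 0.1 M TEA pH 8.0, 5 mM MgCl2, incubated 45 min at room temperature; ADP measured by ADP-Glo luminescence; compounds titrated up to 57 uM.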
Active calls of the source: *; i = inactive; u = inconclusive; x = no result shown; [ ] = remark or other dose. Rows were chosen to be rich in hits. Some 1.8% of all compounds tested hit in one or more screens of this group. Unless noted, the call rests on the fitted dose curve; in most records, active means well fitted curve in the direction sought with a large enough effect; inconclusive means small, poorly fitted or top-dose-only effect, or another doubt; inactive means no such curve, though single readings can be large; an effect the other way counts as inactive or inconclusive. Potency means the concentration at half of the fitted maximal effect.

SMILES | Tb PGK inh | HEK293 tox | GLP1R ag | Pin1 inh | GLP1R inv ag | Tb PFK inh
O=C(Nc1cc(C(F)(F)F)ccc1Cl)C(NCc1ccccc1)c1ccccc1 (stereo not given) | -7% | -5% | 0% | 19% | 3.5µM* | -7%
O=C(CN1CCN(c2ncc(C(F)(F)F)cc2Cl)CC1)N1CCN(c2ncc(C(F)(F)F)cc2Cl)CC1 | -10% | 3% | -5% | 55% | 4.5µM* | -5%
CC(=O)Nc1ccn(C2CC3OCC(NC(=O)C4CCCN4C(=O)OC(C)(C)C)C3O2)c(=O)n1 (stereo not given) | x | x | x | -2% | x | x
Cc1ccc2sc(N(CCCN(C)C)C(=O)c3ccc(S(=O)(=O)N4CCOCC4)cc3)nc2c1C | -10% | -15% | -6% | 0% | 10µM* | -2%
Cc1cc(C)c(S(=O)(=O)/N=C2/C=C(Sc3ncn[nH]3)C(=O)c3ccccc32)cc1C | u | u | -33% | 38µM* | 10µM* | u
O=C(Nc1ccc(Br)cc1F)N1CCC(CN2CCc3ccccc3C2)CC1 | 0% | 6% | x | 9% | -5% | x
N/C(=N\N=C\c1ccc(Cl)cc1)N/N=C/c1ccc(Cl)cc1 | x | x | 29% | x | x | x
Cc1ccsc1/C=N/Nc1cccc(C(=O)O)c1 | 1% | -3% | -9% | -4% | 4.5µM* | 1%
O=C(c1ccc2c(=O)n(-c3ccccc3)c(=O)[nH]c2c1)N1CCN(Cc2cccs2)CC1 | x | x | x | 1% | x | x
Cn1cc(CN2CCCC(C(=O)Nc3cccc(-c4cc5ccccc5[nH]4)c3)C2)cn1 (stereo not given) | 5% | u | -3% | 2% | u | -3%
O=C(CSc1nc2ccccc2n1CCc1ccccc1)c1ccc(O)c(O)c1 | 7.9µM* | u | 20% | x | u | -24%
O=C(NCCn1cc(SCc2ccc(F)cc2)c2ccccc21)c1c(F)cccc1F | -3% | -4% | -2% | -2% | u | -2%
CC(C)C(=O)NC(c1cccc([N+](=O)[O-])c1)c1ccc2cccnc2c1O (stereo not given) | 8% | 2.5µM* | -14% | -5% | u | -5%
CCN1C(=O)[C@H]2[C@@H](c3ccc(-c4cccc(Cl)c4)c(OC)c3)N3CCCC[C@@]3(C(=O)OC)[C@H]2C1=O | i | -21% | -3% | -1% | u | 3%
CC(C)C1C(=O)N(Cc2cn(Cc3ccco3)nn2)CCS(=O)(=O)N1Cc1ccc(-c2ccc(Cl)cc2)cc1 (stereo not given) | 6% | u | 4% | x | 4µM* | x
CCOC(=O)C(=O)NNc1ccc(F)cc1 | -6% | -28% | -4% | 2% | 0.89µM* | -4%
O=C(NC1CCCC1)c1ccc2c(c1)N(Cc1ccc(C(F)(F)F)cc1)C(=O)c1ccccc1S2 | -7% | 5% | 0% | 11% | -5% | x
COc1ccc(/C=N/NC(=O)c2cccnc2)cc1CN1CCCc2ccccc21 | -3% | 7% | 8% | 5% | 10µM* | -4%
Cc1cc(N/N=C/c2ccc(Cl)cc2)nc(NCc2ccccc2)n1 | -2% | -16% | 19% | 1% | 4.5µM* | 2%
Cc1nc2ccn(Cc3cccs3)c(=O)c2cc1C(=O)Nc1ccccc1 | -5% | -18% | x | 0% | u | x
Cc1cc(NC(=O)c2cccc(COc3ccc(Br)cc3)c2)no1 | 1% | -35% | -3% | 7% | 1µM* | -25%
COc1cc(/C=C2/C(=O)NN(c3cccc(Cl)c3)C2=O)cc(OC)c1O | -17% | -11% | -1% | u | 2.8µM* | 9%
Cc1cccc(NS(=O)(=O)c2ccc3[nH]c4c(c3c2)CCCCCC4)c1 | -3% | u | x | 3% | 8.9µM* | x
O=C(NCC(c1cccnc1)N1CCc2ccccc21)c1ccc(F)cc1 (stereo not given) | 19% | 1% | x | -3% | -16% | x
Cc1cc(C(O)c2ncc(-c3ccc(Oc4ccccc4)cc3)[nH]2)ccc1F (stereo not given) | x | u | -5% | x | u | x
SMILES | Tb PGK inh | HEK293 tox | GLP1R ag | Pin1 inh | GLP1R inv ag | Tb PFK inh
CCOC(=O)CC(=O)CSc1nc2cc(C)ccc2cc1C | -2% | -5% | 20% | u | 10µM* | 6%
COC(=O)c1scc(-c2ccc(C)cc2)c1S(=O)(=O)Nc1cc(C)c(Cl)cc1OC | 11% | -1% | x | 7% | 10µM* | x
O=C(NCCn1cc(SCc2ccc(C(F)(F)F)cc2)c2ccccc21)c1ccccc1F | -2% | -11% | -13% | -15% | u | x
COc1cccc(C(=O)NCC(c2ccc(N(C)C)cc2)N2CCCC2)c1OC (stereo not given) | -5% | 3% | x | 5% | 7% | x
COc1cc(C(=O)O[C@H]2C/C(C)=C/CC[C@@]3(C)O[C@@H]3[C@H](O)[C@@H]2C(C)C)cc(OC)c1OC | 11% | 6% | 8% | u | 13µM* | -7%
Cc1c(NC(=O)C(C)(C)Oc2ccc(Cl)cc2)cccc1-c1nc2ccccc2o1 | -2% | 22% | x | 14% | 11µM* | x
CCN(CC)CCNCC(O)(c1ccc(Cl)cc1)c1ccc(Cl)cc1 | -2% | 2% | 1% | 13% | 8.9µM* | -3%
Cc1nc(N2CCCC2)c2c(C(=O)Nc3cccc(Cl)c3)c(C)oc2n1 | i | 4% | x | -12% | 3% | x
O=C1CC(c2nc3ccccc3n2CCCCOc2ccccc2)CN1c1ccccc1Cl (stereo not given) | -4% | -17% | x | 26% | 10µM* | x
C/C(=C\[C@@H](NP(=O)(c1ccccc1)c1ccccc1)c1ccccc1)CO[Si](c1ccccc1)(c1ccccc1)C(C)(C)C | 3% | -12% | -5% | 27% | 7.9µM* | x
Cc1ccc(F)cc1NC(=O)N1CCN(C2c3ccccc3-c3ccccc32)CC1 | i | 3% | 2% | 2% | 13µM* | 2%
Cc1ccc(F)c(C2C3C=CCC(C)C3C(=O)N2Cc2ccccc2)c1 (stereo not given) | x | x | x | -1% | x | x
CCCCN(Cc1ccccc1)c1ncnc2nc[nH]c12 | -15% | -2% | 9% | 6% | u | -2%
NC(=O)c1cccc(-c2cnc(N)c(C(=O)c3cccnc3)n2)c1 | -1% | -14% | -12% | 7% | 3.5µM* | x
CCCN1CCN(c2cccc(Nc3nn4c(=O)c5ccccc5nc4s3)c2)CC1 | x | x | x | 6% | x | x
Cc1ccc(CNc2ncnc3c2c(-c2ccccc2)cn3-c2ccccc2)cc1 | -1% | 2% | x | 0% | u | x
CC1CCc2nc(N)c(C#N)c(-c3cccnc3)c2C1 (stereo not given) | 1% | 7% | -3% | -6% | 0.89µM* | 0%
O=C(Nc1ccc(F)cc1)c1cc(S(=O)(=O)Nc2ccc(F)cc2)cs1 | -7% | -30% | -17% | 2% | 10µM* | -1%
O=S(=O)(Nc1cccc(-c2ccc(N3CCCCC3)nn2)c1)c1cccc(F)c1 | i | 1% | x | 14% | u | x
COc1ccc(C)cc1NC(=O)CC1NCCNC1=O (stereo not given) | 9% | 14% | x | -8% | 8% | x

Source: PubChem
